Compound activity: PubChem BioAssay, Broad Institute
Hits are enriched below; roughly 6.7% of the tested compounds scored in any of these assays.
Pf Dd2 inh: inhibitors of Plasmodium falciparum Dd2 growth; 94,000 tested, 2.3% active; P. falciparum Dd2 growth, SYBR Green, 72 h; hits give low values; activity change, % at 10 µM; in the data active means activity change below about -80%; inconclusive means no clear call, values can overlap the other calls
C diff growth: C. difficile growth inhibition. Clostridium difficile clinical isolate growth, OD600, 24 h; hits give low values. growth activity, negative = inhibition, % at 16 µg/mL (by protocol). 86,000 tested, 0.25% active. AID 1259249;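 active means mean growth activity at or below -80% and every replicate also at or below -80%; inconclusive means mean at or below -80% but some replicate above -80%; inactive means mean growth activity above -80%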;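 further: 0% = DMSO wells and -100% = levofloxacin 16 µg/mL wells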
T cruzi growth-1: inhibitors of T. cruzi proliferation; 77,000 tested, 5.9% active; AID 624255; T. cruzi beta-gal in NIH3T3, GalScreen luminescence, 90 h; inhibition, % at 8.34 µM;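 active means mean inhibition above about 93%, with at least 55% of replicates each passing it, limit read from the data, passing the limit was not always enough; inconclusive means only one of those two conditions holds; inactive means neither condition holds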
T cruzi growth-2: Trypanosoma cruzi proliferation inhibition | AID 651739 | shares compounds with T cruzi growth-1 | inhibition, % at 8.35 µM | T. cruzi beta-gal in NIH3T3, GalScreen luminescence, 90 h | 5,600 tested, 72% active;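 active means mean replicate inhibition above about 95% and at least 55% of replicates individually reaching it, limit read from the data; inconclusive means only one of the two criteria is met; inactive means neither criterion is met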
T cruzi growth-3: blocks T. cruzi growth in NIH3T3 host cells. inhibition, % at 2.09 µM. T. cruzi beta-gal in NIH3T3, GalScreen luminescence, 90 h. shares compounds with T cruzi growth-1. 5,600 tested, 21% active;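 active means mean inhibition above about 95%, with at least 55% of replicates also reaching it, limit read from the data; inconclusive means meets just one of the two conditions; inactive means meets neither condition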;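 further: plate controls were neutral control median for no effect and positive control median for full effect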
3T3 cytotox: kills mouse NIH/3T3 fibroblasts. shares compounds with T cruzi growth-1. NIH/3T3 viability, CellTiter-Glo ATP luminescence, 90 h. cytotoxicity (signal decrease), % at 8.35 µM. 5,600 tested, 14% active;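 active means mean signal decrease across replicates above about 35% based on untreated-well scatter, with enough replicates individually passing, limit read from the data; inconclusive means no rule stated though some were filed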;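 further: 0% = median of neutral control wells and 100% = median of positive control wells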
NIH3T3 tox 2: kills mouse NIH/3T3 fibroblasts. AID 651744. inhibition, % at 24.9 µM. 5,600 tested, 56% active. NIH/3T3 viability, CellTiter-Glo ATP luminescence, 90 h. shares compounds with T cruzi growth-1;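 active means mean loss of cell viability signal at or above a set limit, and enough replicates individually reaching it; inconclusive means meets only the mean limit or only the replicate share; inactive means meets neither condition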;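 further: 0% = median of neutral control wells and 100% = median of positive control wells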
Active calls of the source: *; ? = inconclusive; / = no result given.

SMILES	Pf Dd2 inh	C diff growth	T cruzi growth-1	T cruzi growth-2	T cruzi growth-3	3T3 cytotox	NIH3T3 tox 2
COc1ccc(S(=O)(=O)N(C)C[C@@H]2OCCCC[C@H](C)Oc3ccc(NS(=O)(=O)c4ccc(Cl)cc4)cc3C(=O)N([C@H](C)CO)C[C@H]2C)cc1	-78.5	-5.9	/	/	/	/	/
C[C@@H]1CN([C@H](C)CO)C(=O)c2cc(NC(=O)Cn3cnnn3)ccc2O[C@@H]1CN(C)S(=O)(=O)c1ccc(Cl)cc1	4.6	-10.1	19.8	/	/	/	/
C/C=C/c1ccc2c(c1)[C@@H]1[C@@H](CCN1C(=O)C1CCCC1)[C@H](CO)N2	-79.6	4.1	/	/	/	/	/
COc1ccc(NC(=O)Nc2ccc3c(c2)C(=O)N([C@H](C)CO)C[C@H](C)[C@@H](CN(C)CC2CCCCC2)OCCCC[C@H](C)O3)cc1	-71.2	0.2	95.7*	105.3*	111.6*	24.5	105.1*
O=C(Cc1cccnc1)N1CC[C@@H]2[C@@H](CO)Nc3ccc(C#Cc4ccccc4F)cc3[C@@H]21	-70.9	-6.4	/	/	/	/	/
COc1ccc(C#Cc2ccc([C@H]3[C@@H](CO)N4CCCCN(S(=O)(=O)c5ccccc5)C[C@@H]34)cc2)cc1	-0.4	-3.4	102.8*	102.9*	84.5	3.2	0.0
Cc1ccccc1S(=O)(=O)NCC[C@H]1CC[C@@H](NC(=O)C2CCOCC2)[C@H](CO)O1	1.6	/	-24.6	/	/	/	/
C[C@@H](NC(=O)C[C@@H]1C=C[C@H](NC(=O)Nc2ccc3c(c2)OCO3)[C@@H](CO)O1)c1ccccc1	-4.9	/	-15.8	/	/	/	/
O=C(C[C@H]1C=C[C@H](NS(=O)(=O)c2ccc(F)cc2)[C@H](CO)O1)NCCN1CCCCC1	5.2	-1.6	-32.7	/	/	/	/
O=S(=O)(c1cccs1)N1CCCCN2[C@H](C1)[C@H](c1ccc(Br)cc1)[C@@H]2CO	-16.8	12.2	108.7*	100.1*	23.2	10.9	1.6
C[C@H](O)C#Cc1ccc([C@H]2[C@@H](CO)N3CCCCN(C(=O)c4ccncc4)C[C@@H]23)cc1	18.5	-0.9	12.2	/	/	/	/
COCC(=O)N1CCCCN2[C@H](CO)[C@@H](c3ccc(C#Cc4ccccc4)cc3)[C@H]2C1	53.4	-9.2	35.9	/	/	/	/
O=C(C[C@@H]1CC[C@H](NC(=O)c2ccc3c(c2)OCO3)[C@@H](CO)O1)NC1Cc2ccccc2C1	4.5	/	11.4	/	/	/	/
COc1ccc(-c2ccc([C@@H]3[C@@H](CO)N4CCCCN(C(=O)c5ccc(F)cc5)C[C@H]34)cc2)cc1	26.5	-2.3	122.8*	?	18.2	-5.4	56.9*
C[C@@H]1CCCCO[C@@H](CN(C)C(=O)Nc2cccc3ccccc23)[C@H](C)CN([C@@H](C)CO)C(=O)c2cc(NS(=O)(=O)c3ccc(Cl)cc3)ccc2O1	-5.6	-4.6	98.3*	106.6*	117.0*	-24.9	-16.7
C[C@@H]1CCCCO[C@@H](CN(C)Cc2ccncc2)[C@@H](C)CN([C@H](C)CO)C(=O)c2cc(NC(=O)CCCCCC(=O)Nc3ccccc3N)ccc2O1	-36.9	-3.2	/	/	/	/	/
O=C(C[C@@H]1C[C@@H]2c3cc(NS(=O)(=O)c4ccc(F)cc4)ccc3O[C@@H]2[C@@H](CO)O1)N1CCc2ccccc2C1	-64.3	-7.6	114.6*	99.6*	13.1	15.9	13.2
O=C(C[C@@H]1C[C@H]2c3cc(NC(=O)CC4CC4)ccc3O[C@H]2[C@H](CO)O1)NCc1ccc2c(c1)OCO2	-6.7	0.0	31.2	/	/	/	/
CN(C)CC(=O)N1[C@H](C#N)[C@H](c2ccc(C#CC3CCCCC3)cc2)[C@H]1CO	-26.5	6.1	92.8	/	/	/	/
O=C(C[C@@H]1C[C@H]2c3cc(NC(=O)c4ccc5c(c4)OCO5)ccc3O[C@H]2[C@H](CO)O1)NCc1ccc(Oc2ccccc2)cc1	-29.0	-12.5	113.0*	103.4*	19.6	69.2*	51.0*
COc1cccc(-c2ccc([C@@H]3[C@@H](CO)N4CCCCN(C(=O)NC(C)C)C[C@H]34)cc2)c1	46.0	-14.5	73.8	/	/	/	/
COc1ccc(-c2ccc3c(c2)[C@H]2[C@H](CCN2C(=O)c2cnccn2)[C@H](CO)N3)cc1	-43.2	-1.7	107.6*	104.9*	111.6*	-4.5	-18.7
C[C@H](O)C#Cc1ccc([C@H]2[C@H](CO)N3CCCCN(C(=O)c4cccc(F)c4)C[C@@H]23)cc1	-41.6	-0.2	100.0*	67.0	42.3	18.5	64.5*
N#C[C@H]1[C@@H](c2ccc(-c3ccncc3)cc2)[C@@H](CO)N1C(=O)Cc1ccccc1	-25.1	7.4	?	103.5*	8.3	29.1	43.7*
O=C(C[C@@H]1CC[C@H]2[C@@H](COC[C@@H](O)CN2Cc2ccc(Cl)cc2)O1)NCCc1ccccc1	/	-15.8	29.3	/	/	/	/
SMILES	Pf Dd2 inh	C diff growth	T cruzi growth-1	T cruzi growth-2	T cruzi growth-3	3T3 cytotox	NIH3T3 tox 2
CC(C)NC(=O)N1[C@@H](C#N)[C@H](c2ccc(C#CC3CCCCC3)cc2)[C@@H]1CO	-37.4	-12.9	99.6*	105.1*	73.2	3.1	62.2*
COc1ccc(-c2ccc3c(c2)[C@@H]2[C@@H](CCN2C(=O)NC(C)C)[C@H](CO)N3C)cc1	-23.5	4.4	28.9	/	/	/	/
CCCNC(=O)N1CC2(C1)CN(C(=O)COC)[C@H](CO)c1c2c2ccc(OC)cc2n1C	-7.1	/	/	/	/	/	/
COc1ccc(NC(=O)Nc2ccc3c(c2)C(=O)N([C@H](C)CO)C[C@@H](C)[C@@H](CN(C)CC2CCCCC2)OCCCC[C@H](C)O3)cc1	-74.7	-7.6	90.9	/	/	/	/
CCCNC(=O)N1CC2(CN(C(=O)COC)C2)c2c(n(C)c3cc(OC)ccc23)[C@H]1CO	1.1	71.8	/	/	/	/	/
Cc1ccc(-c2ccc([C@@H]3[C@H]4CN(C(=O)c5cccnc5)CC(=O)N4[C@H]3CO)cc2)cc1	-17.7	47.0	/	/	/	/	/
O=C(Cc1ccncc1)NCC[C@@H]1CC[C@H](NC(=O)C2CCCCC2)[C@H](CO)O1	-10.4	1.4	/	/	/	/	/
CC(C)NC(=O)N(C)C[C@H]1Oc2cc(C#Cc3ccccn3)ccc2S(=O)(=O)N([C@@H](C)CO)C[C@H]1C	-23.4	-2.8	47.7	/	/	/	/
COc1ccc2c3c(n(C)c2c1)[C@@H](CO)N(C(=O)Nc1ccc(F)cc1)CC31CN(Cc2ccccn2)C1	-56.8	-3.2	/	/	/	/	/
C[C@@H]1CCCCO[C@@H](CN(C)S(=O)(=O)c2ccc(F)cc2)[C@@H](C)CN([C@H](C)CO)C(=O)c2cc(NC(=O)Nc3ccc(C(F)(F)F)cc3)ccc2O1	-81.6*	/	103.6*	110.9*	106.1*	?	62.1*
CC(C)NC(=O)N1CC(=O)N2[C@@H](CO)[C@H](c3ccc(/C=C/c4ccccc4)cc3)[C@@H]2C1	-10.2	-1.8	/	/	/	/	/
O=C(C[C@H]1C[C@@H]2c3cc(NS(=O)(=O)c4ccc(F)cc4)ccc3O[C@@H]2[C@H](CO)O1)N1CCCCC1	-12.4	-2.8	/	/	/	/	/
N#C[C@@H]1[C@H](c2ccccc2)[C@H](CO)N1S(=O)(=O)c1ccc(F)cc1	40.9	-14.3	33.2	/	/	/	/
